Compounds with a hit are over-represented: about 4% of the library has one in this group of screens.
tim10-1 inh – growth inhibitors of tim10-1 mutant yeast, primary screen, luminescence, uHTS; S. cerevisiae tim10-1 ts strain growth, BacTiter-Glo, 24 h; inhibition, % at 20 µM; 330,000 tested, 2.2% active;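 active means inhibition of at least 40%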;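 further: mutant grown at 25 °C; 0% = DMSO wells with yeast and 100% = wells holding no yeast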
tim23-1 inh – growth inhibitors of tim23-1 mutant yeast, primary screen, luminescence, uHTS. inhibition, % at 20 µM. S. cerevisiae tim23-1 growth, BacTiter-Glo luminescence, 24 h. AID 463212, 2010. 330,000 tested, 1.3% active;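 active means growth inhibition of the mutant yeast at or above 50%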;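 further: temperature-sensitive mutant grown at 25 °C; plate controls were DMSO-treated mutant yeast for no effect and medium wells lacking yeast for full effect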
TIM10 inh – growth inhibitors of isogenic TIM10 control yeast, primary screen, counter-screen for tim10-1 yeast inhibitor project, luminescence, uHTS; S. cerevisiae TIM10 strain growth, BacTiter-Glo luminescence, 24 h; inhibition, % at 10 µM; 330,000 tested, 1.4% active;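 active means inhibition of 40% or more at the single tested concentration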;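 further: wild-type TIM10 isogenic control strain grown at permissive 25 °C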
NALP1 yeast inh – NALP1 inflammasome inhibitors in reconstituted yeast, colorimetric, S. cerevisiae, triplicate retest; inhibition, % at 10 µM; 280,000 tested, 0.61% active; S. cerevisiae NALP1/ASC/caspase-1 growth, X-gal OD620, 72 h; in the data active means inhibition mostly above about 24%, no sharp cut-off; inactive means mostly below about 32%
NALP3 yeast inh – NALP3 inflammasome inhibitors in reconstituted yeast, primary screen, luminescence, uHTS | Yeast reconstituted NLRP3/ASC/caspase-1, beta-gal luminescence, 24 h | 330,000 tested, 0.39% active | inhibition, % at 10 µM;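 active means inhibition of 50% or more; inactive means inhibition below 50%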;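 further: plate controls were induced DMSO wells for no effect and uninduced yeast grown without galactose for full effect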
tim10 confirm – growth inhibitors of wild-type TIM10 yeast, confirmation, counter-screen for tim10-1 synthetic lethality project, single concentration, luminescence, S. cerevisiae. inhibition, % at 10 µM. AID 463215, 2010. shares compounds with TIM10 inh. 4,600 tested, 63% active. S. cerevisiae tim10 strain growth, BacTiter-Glo luminescence, 24 h;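 active means inhibition of yeast growth at or above a set limit in either of two replicates at 10 µM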;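 further: this counterscreen used the strain with wild-type TIM10; 0% = yeast with DMSO and 100% = medium wells lacking yeast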
Starred values were filed as active, the others as inactive; . = not tested or not shown.

SMILES	tim10-1 inh	tim23-1 inh	TIM10 inh	NALP1 yeast inh	NALP3 yeast inh	tim10 confirm
COc1ccc(/C=N/NC(=O)C(=O)N2CCCCCC2)cc1O	3	-1	-1	-3	6	.
Cc1nc([N+](=O)[O-])c(Sc2nc3ccccc3n2C)n1Cc1ccccc1	33	37	40*	25	-2	42*
CC(=O)Nc1ccc(NC(=O)C(C)Sc2n[nH]c(=O)n2Cc2ccccc2)cc1 (stereo not drawn)	10	-1	-10	6	2	.
CSCC[C@H](NC(=O)[C@@H]1CSC2c3ccccc3C(=O)N21)C(=O)N1CCC[C@H]1CO (stereo partly drawn)	22	15	11	20	9	.
Clc1ccc2[nH]cc(-c3nnnn3-c3ccccc3)c2c1	29	21	42*	12	12	29
O=C(OC1CO[C@H]2O[C@@H]1[C@H](OC(=O)c1ccccc1)[C@H]2OC(=O)c1ccccc1)c1ccccc1 (stereo partly drawn)	-8	-9	-3	.	0	.
CCN(C(=O)Cn1c(=O)n2nc(CCn3nc(C)cc3C)nc2c2ccccc21)c1cccc(C)c1	36	44	48*	4	9	45*
COc1ccc(NC(=S)NNC(=O)c2ccco2)c(OC)c1	-13	-14	-4	-1	18	.
CC(C)c1c(C(=O)N/N=C2\CCc3ccccc32)nnn1-c1nonc1N	6	-6	-21	-7	10	.
CCN(CC)S(=O)(=O)c1ccc(/C=C/C(=O)Nc2cccc(F)c2)cc1	39	28	59*	27	8	-13
COc1ccccc1C(=O)NCCC(=O)NNC(=O)c1ccccc1O	-3	8	96*	.	0	-8
Cc1nc2ccc(-c3nc4ccccc4o3)cc2[nH]1	-1	48	47*	-1	38	34*
Cc1cccc(COc2ccc(/C=N/NC(=O)c3nnn(-c4nonc4N)c3CN3CCCCC3)cc2)c1	-2	-15	42*	22	24	-2
CC(C)(C)c1cc(NC(=O)Nc2ccc(Br)cc2Cl)no1	29	30	42*	17	11	41*
Cc1cc(C)cc(NC(=O)CCc2c(C)nn(-c3ccc(N4CCOCC4)nn3)c2C)c1	26	12	-1	-12	27	.
CCOC(=O)c1cc2c(ccc3ccccc32)oc1=O	22	26	47*	-21	6	49*
COC(=O)C1=C(C)N(c2ccc(C)c(C)c2)/C(=C/c2ccco2)C1=O	37	38	48*	11	-2	47*
OCCn1c(C(F)(F)F)nc2ccccc21	-6	12	10	4	20	.
Nc1ccc(-c2nc3ccc(-c4nc5ccccc5o4)cc3[nH]2)cc1	31	32	55*	2	47	0
O=C(OCc1nnc(-c2ccccc2)o1)c1cc(S(=O)(=O)N2CCOCC2)ccc1F	19	28	14	.	-1	.
O=C1/C(=C/c2ccc(F)cc2)SC(=S)N1CC(=O)N1CCCCC1c1cccnc1 (stereo not drawn)	-24	30	30	12	0	.
COC(=O)c1c(NC(=O)c2nc3ccccc3s2)sc2c1CC(C)(C)NC2(C)C	30	40	55*	12	15	36*
CCOC(=O)c1c(NC(=O)CSc2nnnn2C)sc(C)c1C	18	12	15	8	15	.
Cc1ccc(C(=O)Nc2nnc(S(=O)(=O)N3CCC(C)CC3)s2)cc1	15	15	13	18	3	.
COc1ccccc1-c1c(C)nn2c(N3CCC(C)CC3)cc(C)nc12	38	48	40*	.	18	47*
O=C(c1ccc(S(=O)(=O)Cc2cc(F)ccc2F)c([N+](=O)[O-])c1)N1CCCC1	28	40	27	-5	-11	.
COC(=O)Cc1c(C)c2cc(Cl)c(OC(=O)c3ccco3)cc2oc1=O	23	11	54*	16	-2	40*
O=C(Cn1cnc([N+](=O)[O-])n1)NCCO	-3	8	-8	-2	0	.
COc1ccc(-n2nc(C(=O)NCc3ccco3)c3c4ccccc4n(C)c3c2=O)cc1	5	14	18	32	-9	.
CNc1snc(C)c1C(=O)OCC(=O)c1ccc(OC)c(F)c1	-7	8	-3	.	18	.

From PubChem
